We go through 5 molecules from PubChem BioAssay (NCATS).

Test [1] concerns the target Lysosomal acid glucosylceramidase (Homo sapiens) (UniProt P04062). As to the kind of experiment: Glucocerebrosidase-p2 (AID 348; in the data active = potency below about 10 µM; also: potency is read from the fitted curve at half-maximal effect). The settings on record: purified GBA, blue fluorogenic substrate, 40 min. The essentials: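 Normal human glucocerebrosidase (0.2 nM) with blue fluorogenic substrate (80 uM final) in citrate/phosphate pH 5.9 with 10mM sodium taurocholate, 0.01% tween-20; 40 min RT, NaOH/glycine stop; fluorescence Ex 365/Em 440; AC50 from a titration from 0.6 nM upwards.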

Test [2] in a line: AP1 Signaling Pathway (AID 357; active = well fitted curve in either direction with a large enough effect, not every such curve was filed as active;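 also: ME-180 reporter cells stimulated with EGF at its EC50 level; % is scaled to controls: 0 for no effect and ±100 for the full control effect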). The settings on record: ME-180 AP-1-bla reporter, EGF-induced, beta-lactamase ratio, 5 h; at 7.69 µM (top of the series) unless noted. Put shortly:
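Titration-series screen for positive or negative modulators of EC50 EGF-induced signaling in ME-180 cells carrying an AP-1-driven beta-lactamase reporter. After 5 hours at 37 degrees Celsius, CCF4 460nm/530nm emission ratio gave %Activity; AC50 values derived.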

For test [3], the target named is Cytochrome P450 1A2 (Homo sapiens) (UniProt P05177). The experiment in a line: p450-cyp1a2 (AID 410; calls by dose curve; also: potency is read from the fitted curve at half-maximal effect;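 as to activity change, negative = inhibition: -100% = full effect of reference inhibitor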). The settings on record: recombinant CYP1A2, luciferin-ME demethylation, luminescence; series mostly up to 57 µM. The essentials: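 20nM CYP1A2, 100uM Luciferin-ME (=Km), 100mM KPO4; cpd 10 min RT; +NADPH regen, 60 min RT; stop/detect 20 min; luminescence. Normalized to furafylline 57 uM = full inhibition.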
Cytochrome P450 1A2 (Homo sapiens), sequence (P05177 whole entry, looked up): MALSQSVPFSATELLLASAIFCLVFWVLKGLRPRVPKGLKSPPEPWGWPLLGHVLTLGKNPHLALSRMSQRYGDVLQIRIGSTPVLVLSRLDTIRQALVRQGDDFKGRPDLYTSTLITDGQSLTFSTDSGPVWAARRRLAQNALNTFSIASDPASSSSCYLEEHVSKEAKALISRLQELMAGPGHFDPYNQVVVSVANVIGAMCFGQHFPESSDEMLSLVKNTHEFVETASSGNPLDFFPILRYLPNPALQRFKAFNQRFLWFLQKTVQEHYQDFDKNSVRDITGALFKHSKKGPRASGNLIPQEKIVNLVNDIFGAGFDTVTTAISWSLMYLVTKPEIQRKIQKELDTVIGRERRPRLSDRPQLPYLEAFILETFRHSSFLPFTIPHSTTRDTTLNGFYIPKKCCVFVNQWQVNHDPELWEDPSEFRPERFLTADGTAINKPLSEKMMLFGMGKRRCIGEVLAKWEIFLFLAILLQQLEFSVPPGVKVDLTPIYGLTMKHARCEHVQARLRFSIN

Test [4] in a line: NFAT Signaling Pathway (AID 444; active = well fitted curve in either direction with a large enough effect, not every such curve was filed as active;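 also: carbachol stimulus at about its EC50 of 1 µM final; % is scaled to controls: 0 for no effect and ±100 for the full control effect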). The settings on record: Jurkat NFAT-bla M1, carbachol, beta-lactamase ratio, 5 h; at 7.69 µM (top of the series) unless noted. The essentials:
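Jurkat cells with NFAT-driven β-lactamase reporter and co-expressed M1 receptor, stimulated with carbachol (final 1 uM, ~EC50), compound titration, 5 h at 37 °C. CCF4 loaded 1 h at RT; 460/530 nm ratio gave %activity and AC50.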

Test [5] in a line: Stat Signaling Pathway (AID 446; active = well fitted curve in either direction with a large enough effect, not every such curve was filed as active;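 also: ME-180 cervical cancer cells given 40 pM IL-6 alongside compound; SIE-controlled beta-lactamase reporter measured as 460/530 nm FRET emission ratio; % is scaled to controls: 0 for no effect and ±100 for the full control effect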). The settings on record: ME-180 SIE beta-lactamase reporter, IL-6 stimulated, 5 h; at 7.69 µM (top of the series) unless noted. Put shortly:
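Overnight-plated ME-180 cells bearing a STAT Inducible Element beta-lactamase reporter; 5 h co-exposure to compound and 40 pM IL-6; values normalized to 300 pM IL-6 and 125 nM JAK inhibitor controls.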

The target of test [6] is Glucocorticoid receptor (Homo sapiens) (UniProt P04150). As to the kind of experiment: GR-GFP Redistribution (AID 450;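 active = compounds whose dose series gives a full or clear partial fitted curve of increased nuclear translocation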; also: potency is read from the fitted curve at half-maximal effect). The settings on record: U2OS GR-GFP nuclear translocation, laser cytometry, 2 h.
Glucocorticoid receptor (Homo sapiens), sequence (P04150 whole entry, looked up, the tested form may be a part): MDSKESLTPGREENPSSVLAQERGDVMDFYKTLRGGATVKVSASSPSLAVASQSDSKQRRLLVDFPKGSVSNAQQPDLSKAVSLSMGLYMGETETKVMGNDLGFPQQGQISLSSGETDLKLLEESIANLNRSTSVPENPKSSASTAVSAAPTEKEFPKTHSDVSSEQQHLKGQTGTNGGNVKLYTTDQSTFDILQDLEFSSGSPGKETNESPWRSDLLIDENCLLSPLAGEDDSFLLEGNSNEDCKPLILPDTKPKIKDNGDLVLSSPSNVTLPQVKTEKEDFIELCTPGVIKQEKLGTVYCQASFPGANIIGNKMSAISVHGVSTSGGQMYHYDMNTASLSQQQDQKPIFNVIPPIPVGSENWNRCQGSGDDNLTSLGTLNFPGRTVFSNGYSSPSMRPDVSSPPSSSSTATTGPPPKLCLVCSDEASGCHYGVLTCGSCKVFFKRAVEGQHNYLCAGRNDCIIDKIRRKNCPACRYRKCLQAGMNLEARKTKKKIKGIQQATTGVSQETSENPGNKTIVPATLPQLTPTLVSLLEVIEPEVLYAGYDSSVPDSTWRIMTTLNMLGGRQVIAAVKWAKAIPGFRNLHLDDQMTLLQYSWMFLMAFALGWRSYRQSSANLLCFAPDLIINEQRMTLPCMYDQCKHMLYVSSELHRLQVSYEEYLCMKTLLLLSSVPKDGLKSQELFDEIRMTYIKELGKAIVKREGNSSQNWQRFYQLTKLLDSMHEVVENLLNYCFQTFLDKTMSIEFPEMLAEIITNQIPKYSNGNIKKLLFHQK
Test [7] shares this target. The experiment in a line: GR-EFC Redistribution (AID 451; calls by dose curve; also: potency is read from the fitted curve at half-maximal effect). The settings on record: CHO-K1 GR-EFC translocation, beta-gal luminescence, 2 h. Put shortly: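 CHO-K1 cells expressing nuclear EA and GR-ED fragments of b-gal; compounds titrated up to 46 uM final, 2 h at 37 C. GR nuclear translocation read as complemented b-gal luminescence after 1 h RT detection.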
In test [8] the target is Mitogen-activated protein kinase 10 (Mus musculus) (UniProt Q61831). As to the kind of experiment: JNK3 AlphaScreen Assay (AID 530; active = well fitted curve in either direction with a large enough effect, not every such curve was filed as active;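 also: kinase came from lysate of stimulated human HepG2 cells; signal reports phosphorylation of biotinylated GST-cJun 1-79 at Ser73 with 10 µM ATP; % is scaled to controls: 0 for no effect and ±100 for the full control effect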). The settings on record: JNK3 lysate, c-Jun phosphorylation; series mostly up to 57.1 µM. The essentials: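 HepG2 lysate (IL-1b/TNFa pre-activated) + biotin-GST-cJun 1-79 + anti-pSer73 cJun; cpd titration, 15 min RT; ATP 10 uM start; Tris pH 7.6, MgCl2, DTT, vanadate; beads in EDTA buffer; AlphaScreen.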
On the technique in general: Alpha assays give light when donor and acceptor beads are brought close together.

Test [9] deals with 3',5'-cyclic-AMP phosphodiesterase 4B (Homo sapiens) (UniProt Q07343). The experiment in a line: qHTS Assay for Inhibitors of PDE-IV (AID 607; active = well fitted activation curve with a large enough effect in the main read-out, with a control signal flat, not every such curve was filed as active; also: % of control where 0% means no effect). The settings on record: HEK293 ACTOne CNG channel cells, membrane potential fluorescence; series mostly up to 22.9 µM. The essentials:
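Live HEK293 cells with a modified cyclic nucleotide-gated (CNG) channel report intracellular cAMP via membrane-potential dye fluorescence (ex 535/em 590 nm). Endogenous PDE-IV was targeted. Compounds were tested at up to 22.9 uM final; RO 20-1724 100 uM served as control.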
A general note: In qHTS, concentration-response curves come from the screen itself.

The target in test [10] is Cytochrome P450 3A4 (Homo sapiens) (UniProt P08684). The experiment in a line: qHTS Assay for Activators of Cytochrome P450 3A4 (AID 885). Also: nearly all actives have a fitted effect of over 65% in size. The settings on record: recombinant CYP3A4, Luciferin-PPXE luminescence, 60 min; series mostly up to 57.1 µM. Put shortly:
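Using 20nM recombinant human CYP3A4 in potassium phosphate (200mM), substrate Luciferin-PPXE at 25uM, luminescent luciferin detection followed a 60-min RT NADPH reaction; data scaled to 57 uM ketoconazole.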

Test [11] can be described thus: qHTS Assay for Lipid Storage Modulators (AID 1519; calls by dose curve). The settings on record: Drosophila S3 cells, BODIPY lipid droplet/cell ratio, laser cytometry, cells loaded with oleic acid; for activity change, negative = inhibition: at 57.5 µM (top of the series). The essentials: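 Cells seeded at 5,000 per well were treated with compounds over a concentration series and loaded with oleic acid (400 uM, as added). Lipid droplet fluorescence (488 nm excitation, 500-530 nm channel) was read by laser-scanning cytometry and normalized to 20 uM Triacsin C.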

In test [12] the target is Dual specificity protein kinase CLK4 (Homo sapiens) (UniProt Q9HAZ1). As to the kind of experiment: qHTS Assay for Inhibitors of CDC-like Kinase 4 (Kinase-Glo Assay) (AID 1770). Also: % is scaled to controls: 0 for no effect and ±100 for the full control effect; nearly all actives have a fitted effect of over 65% in size. The settings on record: recombinant Clk4, Kinase-Glo ATP depletion luminescence; series mostly up to 66.7 µM. The essentials:
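Clk4 25 nM, RS peptide 100 uM, ATP 1 uM, pH 7.5 Tris, 10 mM MgCl2, 2.5 mM DTT; 4.5 h RT; ATP depletion read by Kinase-Glo luminescence.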

For test [13] the target is unchanged. The experiment in a line: qHTS Assay for Inhibitors of CDC-like Kinase 4 (ADP-Glo Assay) (AID 1771). Also: % is scaled to controls: 0 for no effect and ±100 for the full control effect; nearly all actives have a fitted effect of over 70% in size. The settings on record: recombinant CLK4, ADP-Glo luminescence; series mostly up to 80 µM. Put shortly: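 25 nM Clk4, 100 uM RS peptide, 1 uM ATP (final); 2 mM MgCl2, 0.5 mM EGTA, 2.5 mM DTT, 0.01% Triton X-100; 1 hr RT. ADP-Glo readout: ATP depletion 45 min, conversion/luciferase 30 min, luminescence.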

Test [14] shares this target. As to the kind of experiment: qHTS Assay for Inhibitors of CDC-like Kinase 4 (ADP-FP Assay) (AID 1795).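 Also: recombinant human CLK4 phosphorylating RS repeat peptide at 1 µM ATP; % is scaled to controls: 0 for no effect and ±100 for the full control effect; nearly all actives have a fitted effect of over 60% in size.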 The settings on record: Transcreener ADP fluorescence polarization; series mostly up to 50 µM. Put shortly: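 Kinase activity was followed as ADP output, converted from fluorescence polarization with a calibration curve. Reactions ran one hour at low ATP (1 uM) with RS peptide substrate.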

Test [15] addresses Ubiquitin carboxyl-terminal hydrolase 1 (Homo sapiens) (UniProt O94782). The experiment in a line: Inhibitors of USP1/UAF1: Pilot qHTS (AID 504865).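 Also: rhodamine fluorescence freed from ubiquitin-rhodamine substrate followed over time; top concentration of the series differs between compounds; % is scaled to controls: 0 for no effect and ±100 for the full control effect; nearly all actives have a fitted effect of over 35% in size.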 The settings on record: purified USP1/UAF1, Ub-rhodamine cleavage fluorescence; series mostly up to 54.9 µM. Put shortly:
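Enzyme-free wells gave the negative control, while test wells held 1nM USP1/UAF1 preincubated with compound for 15 min at room temperature. Ub-Rho at 150nM final started the reaction, and fluorescence at 480/540 nm was recorded kinetically.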

Test [16] in a line: Primary qHTS for small molecule stabilizers of the endoplasmic reticulum resident proteome: Secreted ER Calcium Modulated Protein (SERCaMP) assay (AID 1508630). Also: % is scaled to controls: 0 for no effect and ±100 for the full control effect. The settings on record: SH-SY5Y GLuc-SERCaMP (Gaussia luciferase released on ER calcium loss) secretion, thapsigargin, luminescence; series mostly up to 38.4 µM. The essentials: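 The SH-SY5Y reporter protocol was run at 3 concentrations up to 38.3 uM (primary) or 11 concentrations (follow-up): 16 h compound, 100 nM thapsigargin for 4 h, then extracellular luciferase luminescence.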

Test [17] can be described thus: qHTS Assay for Identification of Small Molecule Agonists for Hypoxia Response Element Signaling Pathway (AID 914; active = well fitted activation curve with a large enough effect in the signal ratio, with a control signal flat, not every such curve was filed as active; the % refers to the signal ratio; also: % of control where 0% means no effect). The settings on record: ME-180 (cervical carcinoma) HRE-bla reporter, beta-lactamase ratio, CoCl2, 17 h; activation: stronger effect = higher value. The essentials:
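HRE-bla ME-180 cells with beta-lactamase reporter under hypoxia response element, compounds with EC50 CoCl2 for 17 hours at 37 C. CCF4 substrate, 460nm/530nm emission ratio gave %Activity; AC50 from titration series.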

Test [18] deals with Cytochrome P450 2C9 (Homo sapiens) (UniProt P11712). As to the kind of experiment: qHTS Assay for Inhibitors and Substrates of Cytochrome P450 2C9 (AID 883). Also: potency is read from the fitted curve at half-maximal effect; nearly all actives have a fitted effect of over 60% in size. The settings on record: recombinant CYP2C9, luciferin-H luminescence, 60 min; series mostly up to 57.1 µM. The essentials:
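10nM CYP2C9 + 100uM Luciferin-H (=KM), 25mM KPO4; cpd 10 min 37C; NADPH regen, 60 min 37C; stop/detect with P450 Glo-Buffer 20 min; luminescence. Norm. to 57uM sulphaphenazole as full inhibition.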

Setting [19] is: measured here: cell count channel max response.
Where [20] appears, read: measured here: lipid channel max response.

Inconclusive results are not listed. Calls of active or inactive are those of the source. Unless noted, calls follow the shape of the dose curve; as a rule, active = well fitted curve in the direction sought with a large enough effect; inconclusive = small, poorly fitted or top-dose-only effect, or another doubt; inactive = no such curve, though single readings can be large; an effect the other way counts as inactive or inconclusive. Some results are limits rather than exact numbers.

Lysosomal acid glucosylceramidase (Homo sapiens), sequence (P04062 whole entry, looked up): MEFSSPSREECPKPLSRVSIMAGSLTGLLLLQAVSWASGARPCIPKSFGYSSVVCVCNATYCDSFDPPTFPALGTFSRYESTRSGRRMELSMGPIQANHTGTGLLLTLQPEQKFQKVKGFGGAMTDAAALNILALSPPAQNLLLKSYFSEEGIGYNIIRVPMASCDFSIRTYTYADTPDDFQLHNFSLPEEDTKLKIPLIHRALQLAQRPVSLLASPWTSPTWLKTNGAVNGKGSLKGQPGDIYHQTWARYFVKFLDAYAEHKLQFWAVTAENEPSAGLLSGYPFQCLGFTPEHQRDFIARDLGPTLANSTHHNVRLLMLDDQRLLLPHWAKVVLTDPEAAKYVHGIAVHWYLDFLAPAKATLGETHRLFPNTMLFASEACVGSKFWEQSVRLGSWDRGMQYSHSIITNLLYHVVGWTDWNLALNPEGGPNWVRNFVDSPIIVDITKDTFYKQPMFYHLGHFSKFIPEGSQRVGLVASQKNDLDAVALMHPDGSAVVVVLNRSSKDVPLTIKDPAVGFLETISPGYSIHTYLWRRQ
Dual specificity protein kinase CLK4 (Homo sapiens), sequence (Q9HAZ1 whole entry, looked up): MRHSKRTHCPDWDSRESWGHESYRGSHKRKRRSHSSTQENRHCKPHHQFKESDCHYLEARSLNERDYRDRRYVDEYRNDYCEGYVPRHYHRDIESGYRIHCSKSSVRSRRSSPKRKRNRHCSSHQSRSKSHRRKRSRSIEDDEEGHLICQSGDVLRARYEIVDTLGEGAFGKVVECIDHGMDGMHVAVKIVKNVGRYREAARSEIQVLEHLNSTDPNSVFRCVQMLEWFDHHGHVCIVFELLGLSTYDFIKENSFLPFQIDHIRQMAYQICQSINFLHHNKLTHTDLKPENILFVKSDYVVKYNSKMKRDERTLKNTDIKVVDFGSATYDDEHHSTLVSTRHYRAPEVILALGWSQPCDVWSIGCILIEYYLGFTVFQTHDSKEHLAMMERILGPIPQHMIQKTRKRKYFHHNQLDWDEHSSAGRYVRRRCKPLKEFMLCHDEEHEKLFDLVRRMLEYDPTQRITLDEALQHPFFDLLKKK
Cytochrome P450 3A4 (Homo sapiens), sequence (P08684 whole entry, looked up): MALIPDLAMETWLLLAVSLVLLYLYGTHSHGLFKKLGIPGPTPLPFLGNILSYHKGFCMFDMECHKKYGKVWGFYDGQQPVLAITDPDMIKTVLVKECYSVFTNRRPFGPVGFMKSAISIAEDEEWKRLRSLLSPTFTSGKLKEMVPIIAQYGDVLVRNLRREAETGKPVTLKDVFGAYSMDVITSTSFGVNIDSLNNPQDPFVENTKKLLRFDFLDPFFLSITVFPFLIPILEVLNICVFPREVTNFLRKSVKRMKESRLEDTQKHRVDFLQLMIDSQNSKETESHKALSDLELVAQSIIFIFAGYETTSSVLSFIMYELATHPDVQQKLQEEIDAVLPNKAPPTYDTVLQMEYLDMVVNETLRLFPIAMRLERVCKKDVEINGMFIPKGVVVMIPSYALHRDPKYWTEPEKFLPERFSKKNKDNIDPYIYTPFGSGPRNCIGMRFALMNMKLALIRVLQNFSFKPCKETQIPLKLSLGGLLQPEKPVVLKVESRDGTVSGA
Ubiquitin carboxyl-terminal hydrolase 1 (Homo sapiens), sequence (O94782 whole entry, looked up): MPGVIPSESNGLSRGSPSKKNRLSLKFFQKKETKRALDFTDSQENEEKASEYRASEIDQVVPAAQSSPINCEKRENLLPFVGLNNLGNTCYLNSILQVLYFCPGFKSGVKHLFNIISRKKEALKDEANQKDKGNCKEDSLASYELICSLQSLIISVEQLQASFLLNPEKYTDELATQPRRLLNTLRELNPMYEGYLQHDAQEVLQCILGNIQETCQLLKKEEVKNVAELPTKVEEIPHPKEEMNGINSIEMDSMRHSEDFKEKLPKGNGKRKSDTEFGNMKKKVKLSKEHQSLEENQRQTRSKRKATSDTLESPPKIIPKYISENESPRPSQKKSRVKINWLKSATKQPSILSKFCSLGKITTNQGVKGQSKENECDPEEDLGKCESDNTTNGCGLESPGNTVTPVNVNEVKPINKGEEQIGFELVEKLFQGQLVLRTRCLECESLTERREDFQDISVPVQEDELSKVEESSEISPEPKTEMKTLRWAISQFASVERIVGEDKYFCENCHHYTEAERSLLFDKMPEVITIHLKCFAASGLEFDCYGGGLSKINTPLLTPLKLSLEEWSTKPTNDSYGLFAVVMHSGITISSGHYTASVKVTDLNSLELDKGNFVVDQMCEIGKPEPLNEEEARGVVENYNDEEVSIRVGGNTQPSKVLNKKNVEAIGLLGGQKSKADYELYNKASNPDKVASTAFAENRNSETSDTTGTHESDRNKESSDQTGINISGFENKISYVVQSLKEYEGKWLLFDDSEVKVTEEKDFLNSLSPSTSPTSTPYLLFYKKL
3',5'-cyclic-AMP phosphodiesterase 4B (Homo sapiens), sequence (Q07343 whole entry, looked up): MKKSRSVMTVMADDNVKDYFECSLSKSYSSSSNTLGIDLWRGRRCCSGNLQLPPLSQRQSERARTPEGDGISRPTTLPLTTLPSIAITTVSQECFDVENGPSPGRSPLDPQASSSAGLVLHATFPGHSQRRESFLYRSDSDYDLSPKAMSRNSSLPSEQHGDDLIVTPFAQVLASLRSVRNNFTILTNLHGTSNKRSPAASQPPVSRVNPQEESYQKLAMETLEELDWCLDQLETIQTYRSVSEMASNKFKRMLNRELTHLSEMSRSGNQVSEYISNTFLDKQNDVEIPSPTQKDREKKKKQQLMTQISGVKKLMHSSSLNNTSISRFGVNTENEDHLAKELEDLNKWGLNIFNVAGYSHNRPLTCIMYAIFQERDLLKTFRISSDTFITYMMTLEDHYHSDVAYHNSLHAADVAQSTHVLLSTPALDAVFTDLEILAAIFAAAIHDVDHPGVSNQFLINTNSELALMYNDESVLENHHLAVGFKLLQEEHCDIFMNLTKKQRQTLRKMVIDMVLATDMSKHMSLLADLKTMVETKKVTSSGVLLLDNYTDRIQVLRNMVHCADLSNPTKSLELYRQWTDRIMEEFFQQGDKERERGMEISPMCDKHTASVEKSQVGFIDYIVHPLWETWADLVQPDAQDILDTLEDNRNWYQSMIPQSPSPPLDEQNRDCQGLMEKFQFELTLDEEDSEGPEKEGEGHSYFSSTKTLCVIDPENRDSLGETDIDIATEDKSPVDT
Cytochrome P450 2C9 (Homo sapiens), sequence (P11712 whole entry, looked up): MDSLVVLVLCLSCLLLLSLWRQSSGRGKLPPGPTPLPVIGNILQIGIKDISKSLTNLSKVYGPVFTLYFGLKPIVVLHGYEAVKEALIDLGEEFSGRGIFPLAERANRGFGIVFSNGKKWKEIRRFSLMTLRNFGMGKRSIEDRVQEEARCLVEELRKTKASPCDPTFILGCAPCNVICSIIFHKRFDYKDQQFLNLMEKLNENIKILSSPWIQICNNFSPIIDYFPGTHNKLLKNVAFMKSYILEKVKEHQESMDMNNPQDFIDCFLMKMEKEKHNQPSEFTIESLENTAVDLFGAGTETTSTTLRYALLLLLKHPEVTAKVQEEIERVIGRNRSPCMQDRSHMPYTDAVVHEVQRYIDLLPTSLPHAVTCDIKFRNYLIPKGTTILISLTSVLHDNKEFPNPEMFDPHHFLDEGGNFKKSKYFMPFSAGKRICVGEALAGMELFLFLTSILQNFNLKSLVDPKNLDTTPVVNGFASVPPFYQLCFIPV

`COc1ccc(-n2c(=O)c(C)nc3cnc(OC)nc32)cc1`: the values for the Potency in test [1], in test [6] and in test [7] were > 11.4 µM (inactive), > 9.22 µM (inactive) and > 46 µM (inactive), respectively. Also, the activity change, negative = inhibition was 13.3% (inactive) in test [2], 3.92% (inactive) in test [4] and 4.38% (inactive) in test [11]. For the same molecule, the Potency entry in [3], in test [9], in test [10], in [12], in [13] and in test [14] was “inactive” throughout. In addition, the Potency result in [15] and in test [16] was “inactive” in each case. The activity, negative = inhibition in test [5] was -15.2% (inactive). Further, in test [8], the call was inactive. In addition, the max response in test [11] (setting [19]) worked out at 12%; in test [11] (setting [20]) it was 18.2%.

Regarding `O=c1cnc2cncnc2n1Cc1ccccc1`, the Potency in test [1] is > 11.4 µM (inactive); in test [3] it was 25.1 µM (active); in test [6], > 9.22 µM (inactive); in test [7] it was > 46 µM (inactive). Moreover, the activity change, negative = inhibition in test [2] was -12.8% (inactive); in test [4], -13.5% (inactive); in [11], 0.677% (inactive). The activity, negative = inhibition in test [5] was -12.1% (inactive). In addition, the result in test [8] was inactive. Moreover, the Potency result in test [10], in test [12], in [13], in test [14], in test [15] and in [16] was “inactive” in each case. Moreover, the figures for the max response in test [11] (setting [19]) and in [11] (setting [20]) were 15% and 14%, respectively.

On to `Cc1nc2cnc(N(C)C)nc2n(C2CC2)c1=O`, for which the Potency was > 11.4 µM (inactive) in [1], 3.98 µM (active) in [3], > 9.22 µM (inactive) in test [6] and > 46 µM (inactive) in [7]. In addition, the activity change, negative = inhibition in test [2] was -20% (inactive); in test [4] it was 4.63% (inactive); in test [11] it was 5.93% (inactive). In addition, in [5], the activity, negative = inhibition is -4.62% (inactive). Moreover, the result in [8] was inactive. Also, the Potency entry in test [9], in [12], in test [13], in [14], in test [15] and in test [16] was “inactive” each time. Besides, the activation in test [17] is 9.86% (inactive). Also, the max response worked out at 14.1% in test [11] (setting [19]) and 18.5% in test [11] (setting [20]).

Consider `COc1ccccc1CCn1c(=O)c(-c2cccc(F)c2)nc2cncnc21`, for which the Potency was > 11.4 µM (inactive) in test [1]; 1.58 µM (active) in test [3]; > 9.22 µM (inactive) in test [6]; > 46 µM (inactive) in test [7]; 2.51 µM (active) in test [18]. The activity change, negative = inhibition in test [2] is -14.2% (inactive); in test [4] it was -17.1% (inactive); in [11], 6.88% (inactive). The activity, negative = inhibition in [5] is 3.83% (inactive). The molecule was classed as inactive in [8]. The Potency entry in test [10], in test [12], in test [13], in test [14], in test [15] and in test [16] was “inactive” throughout. Further, the activation in test [17] is -1.08% (inactive). For the same molecule, the max response in test [11] (setting [19]) was found to be 18.2%; in test [11] (setting [20]) it was 19.8%.

On to `CN(C)Cc1ccccc1-c1nc(NCc2cccs2)c2ccccc2n1`, for which the Potency in [1] is > 11.4 µM (inactive); in test [3], 1 µM (active); in [7], > 46 µM (inactive). The figures for the activity change, negative = inhibition in test [2], in [4] and in test [11] were 25.7% (inactive), -24.9% (inactive) and -0.128% (inactive), respectively. In addition, the activity, negative = inhibition in test [5] is 15.6% (inactive). Further, the result in [8] was inactive. For the same molecule, the Potency entry in test [10], in test [12], in [13], in [14], in test [15] and in test [16] was “inactive” each time. Besides, the results for the max response in [11] (setting [19]) and in [11] (setting [20]) were 16.9% and 15.9%, respectively.
